WT yeast gro inh: growth inhibition of WT strain, primary screen, mitochondrial fusion inhibitor project, WT and mutant strains, chemical genetic. actives 2.1% (n = 190,000). mitochondrial fusion phenotypic screen. AID 1362, 2008. inhibition, % at 10 µM; in the data active = inhibition above about 58%; tested in S. cerevisiae
CHOP inhibitor: inhibitors of CHOP promoter induction, primary screen, cell-based, unfolded protein response, luciferase reporter; CHO-K1 CHOP-promoter luciferase, tunicamycin-induced, 15-18 h; inhibition, % at 10 µM; actives 3.8% (n = 220,000); AID 2732, 2010;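 active = compounds that reduced the stress-induced luciferase reporter signal by more than about 70% of percent inhibition, limit read from the data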;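 also: 0% = tunicamycin plus vehicle and 100% = wells without tunicamycin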
Lmaj promast: Leishmania major promastigote growth inhibition, primary screen; Leishmania major promastigotes, resazurin fluorescence viability; inhibition, % at 10 µM; actives 9% (n = 200,000); AID 1063, 2008; in the data active = inhibition above about 50%;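 also: promastigotes grown with compound for 44 hours at 28 °C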
Arbovirus inh: antivirals against arbovirus infection, primary screen, cell-based, full library, 10K replicate subset; arbovirus infection cell-based antiviral screen; inhibition, % at 10 µM; actives 0.37% (n = 200,000); AID 1251, 2008; in the data active = inhibition above about 30%
* hit, by the source's call; · = no result given. Sampled rows, rich in hits. Any-hit rate of the full collection: about 12%.

SMILES | WT yeast gro inh | CHOP inhibitor | Lmaj promast | Arbovirus inh
CN(C)CC(CCC(CN(C)C)C(=O)c1ccccc1)C(=O)c1ccccc1 (stereo not drawn) | · | 106* | · | ·
CCOc1ccc2nc(SC3CC(=O)N(c4ccc(OC)cc4OC)C3=O)sc2c1 (stereo not drawn) | 25 | -17 | -4 | 1
CCOC(=O)CC1COCCN1Cc1cn(C)nc1-c1ccccc1F (stereo not drawn) | -2 | 21 | -4 | 4
Cc1csc(NC(=O)c2cc3c(s2)CCCCC3)n1 | -11 | 65 | 47 | -25
O=C(c1ccc(Cl)c(S(=O)(=O)NCc2ccco2)c1)N1CCN(c2ccc(F)cc2)CC1 | 17 | 6 | 1 | -14
C[C@H](NC(=O)c1nc[nH]c1C(=O)NCCCCCNC(=O)OC(C)(C)C)C(=O)OC(C)(C)C | 7 | 12 | 10 | 2
Cc1[nH]n(C(N)=S)c(=O)c1N=Nc1ccc2ccccc2c1 | 66* | 13 | 8 | -6
Cc1ccccc1-c1nn(-c2ccc(F)cc2F)cc1CNCCCN(C)C | 14 | -33 | 100* | -23
CCC(C)[C@H](NC(=O)NC(C)C)C(=O)O (stereo partly drawn) | -6 | -3 | -8 | 2
COc1cccc(-c2nn(C)c3sc(C(=O)NCc4ccco4)cc23)c1 | -9 | 29 | -1 | -4
Cc1ccc(CN2CCN(CC(=O)N=Nc3c(O)[nH]c4ccccc34)CC2)cc1 | -12 | 20 | 100* | -2
COc1ccc2nc(N3C(=O)CC(Cc4cc(C)cc(C)c4)C3=O)sc2c1 (stereo not drawn) | -1 | 4 | 0 | 39*
CC(NC(=O)C12CC3CC(CC(C3)C1)C2)C(=O)N/N=C/C1=C(N2CCOCC2)C(=C\c2ccccc2)/CC1 (stereo not drawn) | 24 | 57 | 100* | -23
Cn1c(N=Nc2ccccc2)nc2ccccc21 | 86* | 41 | 53* | -24
O=C(Nc1ccn(-c2ccccc2)n1)c1ccc(S(=O)(=O)N2CCCCCC2)cc1 | 21 | · | 66* | -8
NC(=S)c1ccc[n+]([C@@H]2O[C@@H](COP(=O)([O-])OP(=O)(O)OC[C@H]3O[C@@H](n4cnc5c(N)ncnc54)C(OP(=O)(O)O)[C@H]3O)C(O)C2O)c1 (stereo partly drawn) | · | -6 | · | ·
COc1cc(NC(=O)c2c(F)cccc2F)c(Cl)cc1Cl | -10 | 10 | -7 | -7
Cc1c(Cl)cccc1NC(CC(=O)c1ccccc1)C(=O)O (stereo not drawn) | 8 | 21 | 67* | 1
Cc1ccc(O)c(C(=O)c2cc(C(=O)NCCc3ccccc3)c(=O)n(CCc3ccccc3)c2)c1 | -14 | 61 | 99* | 3
CCOc1ccc(S(=O)(=O)N2CCOCC2)cc1[N+](=O)[O-] | 1 | 40 | -1 | 3
CCOc1cccc(/C=N/NC(=S)Nc2ccccc2[N+](=O)[O-])c1O | 17 | 15 | 95* | -19
CCOC(=O)C1=C(c2ccccc2)N=C2SCC(=O)N2C1c1ccc2c(c1)OCO2 (stereo not drawn) | 60* | 18 | -1 | -4
O=C1NC2(CCCCC2)C(=O)N1Cc1cccc(C(F)(F)F)c1 | -1 | -4 | 98* | -1
CS(=O)(=O)Nc1cccc(S(=O)(=O)N2CCN(C(=O)c3ccccc3)CC2)c1 | · | -2 | · | ·
Fc1ccc(C(CNC(=S)NC2CCCCC2)N2CCOCC2)cc1 (stereo not drawn) | -13 | 2 | 5 | -3
SMILES | WT yeast gro inh | CHOP inhibitor | Lmaj promast | Arbovirus inh
O=C(O)CCn1cc(/C=N/O)c(-c2cccc([N+](=O)[O-])c2)n1 | 5 | -7 | -5 | 2
Cc1ccc(N2C(=O)C(NC(=O)c3ccccc3)(C(F)(F)F)C3=C2CC(C)(C)CC3=O)cc1 (stereo not drawn) | 0 | 14 | 89* | 7
O=C(Nc1ccccc1N1CCN(c2ccc(F)cc2)CC1)C12CC3CC(CC(C3)C1)C2 | 45 | 10 | 100* | 4
O=C(c1cccc(-c2ccc(O)cc2)c1)N1CCN(c2ccc(F)cc2)CC1 | -7 | 52 | -10 | 5
COc1ccc(OC)c(NC(=O)c2ccccc2N(Cc2ccccc2)S(C)(=O)=O)c1 | 7 | -9 | 80* | -3
O=[N+]([O-])c1ccc(CN2C=NS(=O)(=O)c3ccccc32)cc1 | 11 | -2 | 2 | 1
CNCCCCOc1ccccc1Cc1ccccc1 | 26 | -1 | · | -18
Cc1cc(NC(=O)CCl)n(-c2nc3ccccc3s2)n1 | -31 | 77* | 7 | 11
O=C(Nn1nnnc1Nc1ccccc1)C12CC3CC(CC(C3)C1)C2 | 13 | 94* | -9 | 5
COc1ccc(N2CCN(Cc3cc(OC)c(O)c([N+](=O)[O-])c3)CC2)cc1 | -11 | 23 | 49 | 1
CCOn1c(=O)c(=O)n(OC)c2ccccc21 | · | -14 | · | ·
C(=N\Nc1nc(Nc2ccccc2)nc(N2CCCCC2)n1)/c1ccco1 | 69* | -69 | 36 | -6
C/C(=N\NC(=O)C(=O)N/N=C(\C)c1cccc(O)c1)c1cccc(O)c1 | -4 | 1 | 1 | 5
O=C(N/N=C\c1ccc(-c2ccc([N+](=O)[O-])cc2)o1)C1COc2ccccc2O1 (stereo not drawn) | 18 | 81* | 96* | -5
O=C(Nc1ccc(F)cc1)c1nc[nH]c1C(=O)Nc1ccccc1[N+](=O)[O-] | -3 | 87* | -7 | -14
CCN(CC)C(=O)CNC(=S)N(CCCN1CCOCC1)Cc1cccs1 | -4 | 10 | -3 | 0
Cc1cc(C)c(C)c(OCCOCCN2CCN(C)CC2)c1 | 1 | -6 | -2 | -16
Cc1cc2c(cc(C(=O)OC(C(=O)NCc3ccco3)C(C)C)n2C)o1 (stereo not drawn) | 4 | 54 | 99* | -2
CCCCc1ccc(NC(=S)Nc2ccc(Nc3ccc(OC)cc3)cc2)cc1 | 55 | 69 | 60* | -18
CCCCCCn1c(=O)c(-c2ccccc2)c(O)c2ccccc21 | 16 | 3 | -10 | 54*
CSc1cc(-c2ccccc2)n(Cc2c(Cl)cccc2Cl)c(=O)c1C#N | -10 | · | 19 | -13
Cc1ccccc1/C=N/Nc1nc2ccccc2[nH]1 | 23 | 8 | 79* | 4
COc1cc2c(c(OC)c1OC)-c1c(cc(OC)c(OC)c1OC)C[C@](C)(O)[C@@H](C)C2 | · | -6 | · | ·
NCc1ccccc1COc1ccccc1 | 1 | -15 | -7 | 9
CCOc1ccccc1N1CCN(C(=S)NC(=O)C23CC4CC(CC(C4)C2)C3)CC1 | 59* | 32 | 31 | 5
SMILES | WT yeast gro inh | CHOP inhibitor | Lmaj promast | Arbovirus inh
O=C(O)c1ccccc1Nc1ccc([N+](=O)[O-])cc1 | -6 | 16 | -5 | 37*
Cc1csc(NC(=O)C2CCCN(S(=O)(=O)c3ccc(Br)s3)C2)n1 (stereo not drawn) | 20 | 70* | 61* | 14
CCCC(=O)Nc1nc(C)c(-c2csc(Nc3ccccc3C)n2)s1 | 21 | 27 | 10 | 1
Cc1ccc(NS(=O)(=O)c2ccc3c(c2)c(=O)n(C)c(=O)n3C)cc1F | -1 | 60 | 68* | 1
COc1ccc(-c2cc3nc(C)cc(N4CC(C)CC(C)C4)n3n2)cc1 (stereo not drawn) | 70* | 28 | 16 | 0
CC(C)(C)c1cc(NCc2ccccn2)n2ncc(-c3ccccc3)c2n1 | · | -39 | · | ·
CN(CC(=O)Nc1ccc(S(=O)(=O)N2CCCC2)cc1)CC(=O)Nc1cccc(F)c1 | -31 | 20 | 20 | -8
O=c1[nH]nc(CNc2ccc(Cl)cc2Cl)c2ccccc12 | -7 | 71* | -6 | -11
Cc1cc2c(cc1C)NC(c1nc3ccccc3[nH]1)C1=C(CC(C)(C)CC1=O)N2 (stereo not drawn) | 33 | 4 | 91* | 9
Cc1ccc(-n2c(N)c(S(=O)(=O)c3ccccc3)c3nc4ccccc4nc32)cc1 | 15 | 5 | 57* | 2

Assay outcomes from PubChem.
